Where “and” joins values, the source holds several entries; their conditions need not be identical. Identical values can stand only once. Out of some 290,000 compounds screened, about 890 (0.31%) were called active. Rule as the data show it: active = inhibition mostly above about 52% (no sharp cut-off); inactive = mostly below about 76%. The list comes from a sample in which actives are over-represented; it also holds similar structures and randomly drawn compounds. The source holds several records for some structures; these can differ, active in one and inactive in another.
Assay: cell-free HIV fusion peptide-binding blockers – biochemical, uHTS, fluorescence dequenching, primary screen (AID 1986)
Settings: 30 min, stronger effect = higher value
[1] = measured here: repeat confirmation average inhibition, at 18.6 µM

Row | SMILES | inhibition (at 20 µM) | inhibition [1]
1 | CCCCNC(=O)Oc1cc(CCl)on1 | 0.1% (inactive) | 
2 | O=C(O)COc1ccc(/C=C2\SC(=Nc3ccccc3)N(c3ccccc3)C2=O)cc1 | 36.9% (inactive) | 
3 | Cc1ccccc1/C=C1\SC(=S)N(/N=C/c2cc([N+](=O)[O-])ccc2O)C1=O | 26.8% (inactive) | 
4 | CC1=C(C#N)c2nc(N)c(C#N)c(C)c2/C1=C\c1ccc(OCC(=O)O)c(Cl)c1 | 28% (inactive) | 
5 | Cc1c(C)n(Cc2ccc(F)cc2)c2ccc(C(=O)NCCN3CCOCC3)cc12 | -1.7% (inactive) | 
6 | COC(=O)c1cc(N2CCNCC2)nc2ccccc12 | 6.8% (inactive) | 
7 | O=c1c2cn[nH]c2[nH]c(=S)n1-c1ccccc1 | 1.4% (inactive) | 
8 | O=C(NCCN1C(=O)S/C(=C\c2ccc(OC(F)F)cc2)C1=O)[C@@H]1CCCN1C(=O)c1cccs1 | 0.1% (inactive) | 
9 | CCN1C(=O)/C(=C/c2ccc(N3CCCC3)cc2)NC1=S | 149% (inactive) | 
10 | O=C(O)c1c2c(nc3ccccc13)/C(=C/c1cccc([N+](=O)[O-])c1)CCC2 | 2.3% (inactive) | 
11 | N#C/C(=C\c1ccco1)c1nc2ccccc2s1 | 146% (inactive) | 
12 | COCCCn1c(=O)/c(=C\c2ccccc2OC(C)C)s/c1=C(/C#N)C(=O)Nc1ccc(C(=O)O)cc1 | 77.3% (active) | 
13 | COc1ccc(/C=N\NS(=O)(=O)c2ccc(Br)cc2)cc1COc1ccccc1[N+](=O)[O-] | -1.1% (inactive) | 
14 | NC1=CC(=O)c2cccc3cccc1c23 | 64% (active) | 63.9%
15 | COc1ccc2c(/C=C/c3cc[n+](C)cc3)c[nH]c2c1 | 6.5% (inactive) | 
16 | CCC1=NN2C(=N)/C(=C/c3ccc(OS(=O)(=O)c4ccc(C)cc4)c(OC)c3)C(=O)N=C2S1 | 46.6% (inactive) | 
17 | CCOC(=O)C(=CNc1ccc(C(F)(F)F)cc1Cl)C(=O)OCC | 0.9% (inactive) | 
18 | CCOc1ccc(N2C(=O)C3Sc4[nH]c(=O)sc4C(c4ccc(OC)c(OC)c4)C3C2=O)cc1 (configuration not stated) | 15.2% (inactive) | 
19 | O=S(=O)([N-]c1nc2ccccc2nc1-[n+]1ccccc1)c1ccccc1 | 9.8% (inactive) | 
20 | COc1ccccc1N1C(=O)C2C(C(=O)c3ccccc3)=NN(c3ccc(C)cc3)C2C1=O (configuration not stated) | 85.1% (active) | 102%
21 | COc1ccc(NC(=O)/C(C#N)=C\c2ccc(N3CCOCC3)o2)cc1 | 149% (inactive) | 
22 | NC(=O)C1CCN(C(=O)COc2ccc3c4c(c(=O)oc3c2)CCCC4)CC1 | -2.1% (inactive) | 
23 | COc1cc(/C=C(/C#N)c2nc3ccccc3[nH]2)ccc1OC(=O)c1ccco1 | 0.5% (inactive) | 
24 | CCCN1C(=O)/C(=C/c2c(N3CCNC(=O)C3CC(=O)OCC)nc3c(C)cccn3c2=O)SC1=S (configuration not stated) | 146% (inactive) | 
25 | O=c1ccc(C(F)(F)F)cn1Cc1cc(=O)n2cc(Br)ccc2n1 | 1.6% (inactive) | 

Row | SMILES | inhibition (at 20 µM) | inhibition [1]
26 | CC1=Nc2ccccc2/C1=C/c1sc(=S)n(-c2cccc(C(=O)O)c2)c1O | 112% (active) | 134%
27 | COc1ccc(N2CC(C(=O)NCCc3c[nH]c4ccccc34)CC2=O)cc1 (configuration not stated) | 0.2% (inactive) | 
28 | O=C(N/N=C/c1cc(Br)ccc1O)c1ccncc1 | 3.3% (inactive) | 
29 | O=C(CSC1=NCCS1)N1CCCC1 | 4.9% (inactive) | 
30 | O=C1/C(=C\c2ccco2)SC(=S)N1C1CCS(=O)(=O)C1 (configuration not stated) | 40.7% (inactive) | 
31 | O=C(Nc1nc(-c2ccco2)c(-c2ccco2)s1)C1CC(=O)N(c2ccc3c(c2)OCCO3)C1 (configuration not stated) | 59.5% (active) | 
32 | CCOC(=O)c1sc2nc3c(SCC(=O)O)cc(C(=O)c4ccccc4O)cn3c(=O)c2c1C | 49.9% (inactive) | 
33 | Oc1oc(-c2ccccc2)nc1C=Nc1ccccc1 | -1.4% (inactive) | 
34 | CCOC(=O)c1sc(NC(=O)c2cc3n(n2)C(C(F)(F)F)CC(c2ccccc2)N3)c(C(=O)OCC)c1C (configuration not stated) | 0.6% (inactive) | 
35 | CCOc1ccc(N(C)C(=O)CCc2nnc3ccc(N4CCC5(CC4)OCCO5)nn23)cc1 | 0.1% (inactive) | 
36 | O=C(O)c1ccc(-n2c(O)c(C=C3N=c4ccccc4=N3)sc2=S)cc1 | 33.3% (inactive) | 
37 | CCN(CC)c1ccc(/C=C/c2cc(-c3ccccc3)c3ccccc3n2)cc1 | 96.8% (active) | 
38 | O=C(O)CN1C(=O)/C(=C\c2ccccc2OCc2ccc(Cl)cc2)SC1=S | 45.9% (inactive) | 
39 | COc1cccc(/C=C2/C(=O)NN(c3ccccc3)C2=O)c1 | 15.8% (inactive) | 
40 | COc1cc2ccccc2cc1C(=O)NC(=S)Nc1cccc(C(=O)O)c1 | 58.8% (active) | 
41 | CCN(CC)c1ccc(/C=C2\SC(=O)N(C(C)C)C2=O)o1 | 56.4% (active) | 
42 | COc1cc(/C=C2/C(=O)NN(c3cccc(Cl)c3)C2=O)cc(Br)c1O | 102% (active) | 95.1%
43 | Cc1ccc(N=Cc2cccc(O)c2O)c(C)c1 | -1.8% (inactive) | 
44 | N#Cc1c(-c2ccccc2)nc(SCC(=O)Nc2ccccc2)[nH]c1=O | 22% (inactive) | 
45 | O=C(/C=C/c1ccco1)c1ccc(NC(=O)C23CC4CC(CC(C4)C2)C3)cc1 | 50.7% (active) | 
46 | CCOc1cc(N2CCOCC2)c(OCC)cc1NC(=O)COC(=O)c1cc2ccccc2cc1O | -0.9% (inactive) | 
47 | CCOc1cc(/C=C2/C(=N)N3C(=NC2=O)SN=C3S(C)(=O)=O)ccc1OC(=O)c1ccco1 | 44.6% (inactive) | 
48 | O=C1NC(=Nc2ccccc2Cl)S/C1=C\c1ccc(C(=O)O)cc1 | 26.9% (inactive) | 
49 | C/C(O)=C/c1nc2ccccc2[nH]c1=O | 0.1% (inactive) | 
50 | NC(=O)[C@@H]1CC2(CC(c3cccc(NC(=O)[C@@H]4CCC(=O)N4)c3)=NO2)CN1C(=O)Cc1ccc([N+](=O)[O-])cc1 (some centres not stated) | -1.2% (inactive) | 

Row | SMILES | inhibition (at 20 µM) | inhibition [1]
51 | CC(C)(C)NC(=O)NC(=O)COC(=O)c1cccc(NS(=O)(=O)c2ccc(F)c(F)c2)c1 | 5.9% (inactive) | 
52 | CCSC1=N/C(=C\c2ccc3c(c2)OCO3)C(=O)S1 | 9.4% (inactive) | 
53 | COc1cc(/C=C2\SC(=O)NC2=O)ccc1Oc1ccc([N+](=O)[O-])cn1 | 13.1% (inactive) | 
54 | COc1ccc(/C=C/C(=O)NC(=S)Nc2ccccc2)cc1OC | 1.5% (inactive) | 
55 | COc1cc(/C=C2\SC(c3ccc(C)cc3)=NC2=O)ccc1O | 36.7% (inactive) | 
56 | Cc1cc(C)n2nc(C(=O)N3CCOCC3)nc2n1 | -0.9% (inactive) | 
57 | Cc1ccc2c(c1C)NC(C(=O)O)C1CC=CC21 (configuration not stated) | 43.9% (inactive) | 
58 | CN1CCN(/N=C/c2ccc(-c3ccccc3)cc2)CC1 | 0% (inactive) | 
59 | Cc1ccc(-c2ccc(/C=N\NC(=O)c3cc4c(ccc5ccccc54)o3)o2)cc1[N+](=O)[O-] | -1.4% (inactive) | 
60 | COC(=O)C1=NN(c2ccccc2)C2C(=O)N(c3ccccc3OC)C(=O)C12 (configuration not stated) | 1.2% (inactive) | 
61 | CCCCNC(=O)CC1N=C2c3ccccc3N=C(SCC(=O)Nc3ccccc3OC)N2C1=O (configuration not stated) | 1.1% (inactive) | 
62 | N=C1S/C(=C\c2ccco2)C(=O)N1c1nccs1 | 51.1% (active) | 
63 | CN(C)/N=C/c1c(O)ccc2ccccc12 | -5.1% (inactive) | 
64 | CCOC(=O)Cn1c2ccc(OC)cc2c2nc3ccccc3nc21 | 3% (inactive) | 
65 | Cc1ccc(N2C(=O)[C@@H]3C(C(=O)CN4C(=O)c5ccccc5C4=O)=NN[C@@H]3C2=O)c(C)c1 | -2.5% (inactive) | 
66 | Cc1ccc(CNCc2ccc3c(c2)OCO3)cc1 | 2.9% (inactive) | 
67 | N/C(=N\OC(=O)COc1ccc(Cl)cc1Cl)c1cccnc1 | 1.4% (inactive) | 
68 | O=C(O)C(Cc1ccccc1)N1C(=O)/C(=C/c2cccnc2)SC1=S (configuration not stated) | 1.1% (inactive) | 
69 | COc1ccc2nc(Nc3sc4c(c3C(N)=O)CCCC4)sc2c1 | 17.5% (inactive) | 
70 | Cc1ccc(-c2c(C#N)c(N)n(-c3ccccc3)c(=O)c2C#N)cc1 | -0.6% (inactive) | 
71 | O=C1O/C(=C/C(=O)N2CCOCC2)c2ccccc21 | 1.9% (inactive) | 
72 | CCN(CC)S(=O)(=O)c1ccc2c(c1)nc(SCC(N)=O)n2-c1ccc(OC)cc1 | -1.3% (inactive) | 
73 | O=C(Nc1cccc(OCC(=O)N2CCOCC2)c1)c1ccc(C(F)(F)F)cc1 | 1.4% (inactive) | 
74 | Cc1ccc2nc(/C(C#N)=C/c3ccc(-c4ccccc4C(=O)O)o3)[nH]c2c1 | 94.3% (active) | 63.8%
75 | COc1cc(N2CCCC2)c(OC)cc1/C=C1/NC(=S)NC1=O | 121% (active) | 

Row | SMILES | inhibition (at 20 µM) | inhibition [1]
76 | O=C(O)c1ccc2c3c(cccc13)C(=O)N(c1ccccc1)C2=O | 24.2% (inactive) | 
77 | N#Cc1c(-c2ccccc2Cl)noc1/C=C/Nc1ccc(C(=O)O)cc1 | 53.5% (inactive) | 3.7%
78 | CCOC(=O)c1c(/N=C/C2=C(O)CCCC2=O)sc(C)c1C | 52.3% (active) | 
79 | O=C1/C(=C/c2ccco2)CCc2ccccc21 | 57.7% (active) | 
80 | CCOC(=O)C1=C(CC)OC(N)=C(C#N)C1c1ccc(OC)c(C)c1OC (configuration not stated) | -1.8% (inactive) | 
81 | CC(C)(C)NC(=O)NC(=O)COC(=O)c1ccco1 | 1.7% (inactive) | 
82 | N#C/C(=N\Nc1cccc([N+](=O)[O-])c1)C(=O)c1ccc(Br)cc1 | 63.4% (active) | 
83 | COc1cc2c(cc1O)CC[n+]1cc3c(OC)c(OC)ccc3cc1-2 | 0.6% (inactive) | 
84 | O=C(O)c1cc(-c2ccc(/C=C3/SC(=S)N(Cc4ccccc4)C3=O)o2)ccc1Cl | 58.1% (active) | 
85 | COC/C=C/C1=CC2=CC(=O)C(C)(OC(=O)c3ccco3)C(=O)C2=CO1 (configuration not stated) | 51% (active) | 
86 | COc1ccc(NC(=O)CCCN2C(=O)/C(=C\c3ccco3)SC2=S)cc1 | 33.7% (inactive) | 
87 | O=C(Cn1c(=O)oc2cc(S(=O)(=O)N3CCCC3)ccc21)N1CCN(C2CCCCC2)CC1 | 0% (inactive) | 
88 | O=C(CCN1C(=O)/C(=C/c2ccco2)SC1=S)Nc1ccc(O)cc1C(=O)O | 52.5% (inactive) | 30.6%
89 | CC(C)COc1ccc(S(=O)(=O)n2cc(F)c(=O)[nH]c2=O)cc1 | 2.9% (inactive) | 
90 | Cc1ccc(OCCNS(=O)(=O)c2cccs2)cc1 | -0.8% (inactive) | 
91 | O=C(N/N=C/c1ccccn1)c1cc(C2CC2)[nH]n1 | -0.3% (inactive) | 
92 | CCCOc1cc(C)c(S(=O)(=O)n2ccc(C)n2)cc1C | 1% (inactive) | 
93 | O=S(=O)(Nc1cccc(S(=O)(=O)N2CCCCCC2)c1)c1ccccc1 | -0.4% (inactive) | 
94 | CC(C)c1ccc(N(CC(=O)NCc2ccc(F)cc2)C(=O)c2csnn2)cc1 | -1.1% (inactive) | 
95 | Cc1cc(OCC(=O)NC(Cc2ccc(Cl)cc2)C(=O)O)c2c(C)cc(=O)oc2c1 (configuration not stated) | 4.4% (inactive) | 
96 | O=C(O)c1cc(-c2ccco2)nc2ccc(Br)cc12 | 51.2% (inactive) and 65% (active) | 11.6%
97 | O=C1NC(=S)/C(=C\c2ccc(-c3ccccc3Cl)o2)S1 | 70.7% (inactive) | 0.5%
98 | COc1cc2c(cc1NC(=O)CSc1nnc(Cc3cccs3)n1C)oc1ccccc12 | -3.3% (inactive) | 

From PubChem BioAssay AID1986 (Sanford-Burnham Center for Chemical Genomics, 2009)
